Shown are actives, neighbours in structure and some others; about 28% of the full set was active somewhere.
Mac1 fbg inh = inhibitors of CD11b/CD18 adhesion to fibrinogen, primary screen, K562 cells, luminescence; Integrin beta-2 (Homo sapiens) + Integrin alpha-M (Homo sapiens), P05107+P11215; ATPlite luminescence; Mn2+ added to activate the integrin; inhibition, % at 10 µM; 93,000 compounds, 0.54% hits;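 active = primary inhibition of 50% or more at 10 µM, then 40% or more on retest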
CYP2C9 act = human CYP2C9 activators, primary screen, biochemical, luminescence; recombinant CYP2C9, luciferin-H conversion; stronger effect = higher value; factor 1 = untreated enzyme, 0 = blocked; Cytochrome P450 2C9 (Homo sapiens), P11712; activation factor at 5 µM; 96,000 compounds, 1.4% hits; AID 1024, 2008;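 active = activation factor of 2 or more for CYP2C9 at a 5 µM dose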;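 also: 0 = sulfaphenazole-blocked wells and 1 = vehicle-only wells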
Mac1 fbg enh = enhancers of CD11b/CD18 adhesion to fibrinogen, primary screen, K562 cells, luminescence. Integrin beta-2 (Homo sapiens) + Integrin alpha-M (Homo sapiens), P05107+P11215. ATPlite luminescence. activation, % at 10 µM. 93,000 compounds, 0.07% hits;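 active = 10 µM primary screen giving 50% or more activity, confirmed by 40% or more on retest at that dose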
CYP2C9 inh = blockers of cytochrome P450 2C9 activity – biochemical, luminescence, ADME assay, primary screen; CYP2C9 Supersomes, luciferin-H conversion; inhibition, % at 5 µM; 96,000 compounds, 20% hits; P11712; AID 777, 2007;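 active = blocking of liver enzyme CYP2C9 beyond about 50% at 5 µM, limit read from the data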
CYP2C19 inhib = blockers of cytochrome P450 2C19 activity – biochemical, luminescence, ADME assay, primary screen. CYP2C19 Supersomes, luciferin-H EGE luminescence, 30 min. inhibition, % at 5 µM. 96,000 compounds, 21% hits. AID 778, 2007;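 active = CYP2C19 inhibition above a set limit at 5 µM in the primary screen, cut at about 50% in these data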;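 also: plate controls were negative control wells for no effect and 2.5 mM tranylcypromine positive control for full effect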
Target sequence (P33261 whole entry, looked up): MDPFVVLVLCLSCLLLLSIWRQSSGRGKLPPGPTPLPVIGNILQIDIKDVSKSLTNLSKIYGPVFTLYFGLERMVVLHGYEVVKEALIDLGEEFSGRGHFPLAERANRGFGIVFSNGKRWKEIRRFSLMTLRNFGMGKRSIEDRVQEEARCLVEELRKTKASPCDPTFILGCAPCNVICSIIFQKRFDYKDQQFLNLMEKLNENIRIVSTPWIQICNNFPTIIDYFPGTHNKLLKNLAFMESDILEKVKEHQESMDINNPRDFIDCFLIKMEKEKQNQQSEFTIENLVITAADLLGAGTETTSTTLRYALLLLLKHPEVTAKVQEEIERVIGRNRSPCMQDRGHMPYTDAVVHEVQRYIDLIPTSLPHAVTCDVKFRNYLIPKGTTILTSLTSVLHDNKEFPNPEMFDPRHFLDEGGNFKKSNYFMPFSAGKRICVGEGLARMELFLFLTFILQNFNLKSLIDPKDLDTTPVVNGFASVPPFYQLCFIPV
CYP2C19 act = human CYP2C19 activators, primary screen, biochemical, luminescence | Cytochrome P450 2C19 (Homo sapiens), P33261 | recombinant CYP2C19, luciferin-H EGE luminescence; stronger effect = higher value; 0 = fully inhibited enzyme, 1 = untreated enzyme | activation factor at 5 µM | 96,000 tested, under 10 active | AID 1025, 2008;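 active = activation factor of at least 2 at 5 µM in the primary screen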;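 also: 0 = wells with 2.5 mM tranylcypromine and 1 = vehicle-only wells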
Numbers without * were called inactive; · = no result given.

SMILES	Mac1 fbg inh	CYP2C9 act	Mac1 fbg enh	CYP2C9 inh	CYP2C19 inhib	CYP2C19 act
CCOc1ccc(NC(=O)c2ccc(CNc3c(NC4CCCCC4)c(=O)c3=O)cc2)cc1	-4.7	1.1	91.7	-8.2	-12.7	1.1
COc1ccc(S(=O)(=O)Nc2nc3ccccc3nc2Nc2ccc3c(c2)OCO3)cc1	40.5	·	-3.1	·	·	·
CCN(CC)S(=O)(=O)c1cc(C(=O)Nc2ccc(Cl)cn2)ccc1C	13.9	0.2	-0.1	79.9*	80.6*	0.2
O=C(CCc1ccc(S(=O)(=O)NCCc2ccccc2)cc1)Nc1ccc2c(c1)OCCO2	17.4	·	-1.5	·	·	·
CC1CN(S(=O)(=O)c2ccccc2)CC(C)O1 (centres undefined)	-4.0	1	-1.4	-0.1	33.9	0.7
CCCCSc1nc(C)c(CC(=O)O)c(=O)[nH]1	-22.9	1	1.9	4.6	1.2	1
O=C(Cn1cnc2ccccc2c1=O)NCC(=O)N1CCN(c2ccccn2)CC1	-8.4	1.1	0.9	-11.1	-3.5	1
COc1ccccc1NC(=O)COc1cc(C)nc(C(C)C)n1	-3.2	1	5.0	4.6	4.2	1
COc1ccc(CN2CCNC(=O)C2CC(=O)O)c(OC)c1 (centres undefined)	-5.3	0.7	-2.1	26.2	-11.0	1.1
Cc1cc(=O)n2nc(-c3ccccc3)sc2c1C#N	-25.0	1.2	1.3	-17.7	-12.0	1.1
COc1ccc(NC(=O)c2ccc(Br)o2)c([N+](=O)[O-])c1	-4.3	1.1	1.2	-6.0	5.2	0.9
COC(=O)CCS(=O)(=O)c1ccc(Cl)c(Cl)c1	12.3	1.2	3.5	-19.5	47.9	0.5
Cc1ccc(C(=O)N2CCN(c3ccc(C(F)(F)F)cn3)CC2)cc1	4.8	0.8	-0.4	16.6	21.7	0.8
CC(C)(C)c1ccc(S(=O)(=O)N2C=CC(C(F)(F)F)=NCC2)cc1	-1.8	0.9	4.6	11.9	86.2*	0.1
Cc1noc(C)c1COc1cccc(C(=O)Nc2ccc(OCc3ccccc3)cc2)c1	-9.1	0.3	7.8	73.1*	62.5*	0.4
CCOC(=O)c1[nH]c2c(c1C)C(=O)CC(c1ccc(OCC)c(OC)c1)C2 (centres undefined)	-3.0	0.1	6.8	90.3*	76.0*	0.2
N#Cc1ccc(NC(=O)CCc2ccc(S(=O)(=O)N3CCOCC3)cc2)cc1	-11.6	0.3	-1.8	70.5*	15.0	0.8
CC1(C)Cc2c(C#N)c(N)sc(=S)c2CO1	-1.3	0.3	-2.4	67.6*	17.0	0.8
CCOC(=O)c1cc(S(=O)(=O)NC2CCN(C(=O)OCC)CC2)cn1C	5.5	0.4	1.4	56.8*	31.4	0.7
O=C(CSc1nnc(-c2ccco2)o1)N1c2ccccc2CCc2ccccc21	11.1	0	5.7	96.9*	88.7*	0.1
COC(=O)c1ccc(N2CCN(CC(=O)c3ccc(-c4ccccc4)cc3)CC2)c([N+](=O)[O-])c1	·	0.5	·	50.2*	39.4	0.6
O=C(NCCSc1c[nH]c2ccccc12)C1CC1	-8.0	0.7	0.3	25.3	16.3	0.8
CC(C)CC(=O)OC1C(N2CCOCC2)c2c(ccc(/C=C/C(=O)N3CCOCC3)c2O)OC1(C)C (centres undefined)	-2.1	·	-2.9	·	·	·
CCOC(=O)c1cc(C)n(-n2cnnc2)c1C	13.9	1.2	-2.5	-21.8	-18.4	1.2
CCn1cc(C(=O)NCCCN2CCC(C)CC2)c2cc(OC)c(OC)cc2c1=O	-7.3	1	-2.8	1.0	-2.5	1
SMILES	Mac1 fbg inh	CYP2C9 act	Mac1 fbg enh	CYP2C9 inh	CYP2C19 inhib	CYP2C19 act
CC(SCc1ccccc1)C(=O)N/N=C/c1ccc2c(c1)OCO2 (centres undefined)	2.8	0.1	-2.2	92.5*	79.6*	0.2
Cc1ccc(Cl)cc1N1CCN(S(=O)(=O)c2c(C)[nH]c(=O)[nH]c2=O)CC1	·	0.7	·	26.4	23.7	0.8
COc1ccc(NC(C)C(=O)Nc2ccc(C#N)cc2)cc1Cl (centres undefined)	-27.3	0	-0.9	98.2*	99.9*	0
CCc1ccc(C(=O)COc2ccc(NC(C)=O)cc2)cc1	-28.1	0.2	0.3	77.3*	87.5*	0.1
CC1(C)CC(C#N)(N2CCOCC2)CCO1 (centres undefined)	4.6	1.1	-3.2	-12.2	9.6	0.9
COc1cccc(C2C(C#N)=C(N)OC(C(C)(C)C)=C2C#N)c1 (centres undefined)	12.7	0.1	-1.4	94.0*	84.9*	0.2
COc1ccc(N(CC(=O)NCc2ccccc2)S(=O)(=O)c2c(C)nn(C)c2C)cc1	-11.8	0.7	0.1	30.5	85.0*	0.2
COc1ccc(NC(=O)C(NC(C)=O)C(=O)NCc2ccc(F)cc2)cc1 (centres undefined)	·	0.9	·	14.9	53.8*	0.5
CCOC(=O)N1CCC(N2CCN(S(=O)(=O)c3ccc(C)cc3)CC2)CC1	3.1	0.9	-4.6	13.3	4.6	1
COc1cc(C(=O)NCc2nnc(SCC(=O)Nc3cc(C)cc(C)c3)o2)cc(OC)c1OC	-0.7	1.1	5.8	-10.0	-13.0	1.1
COC(=O)c1cc(Br)c(=O)n(Cc2cccnc2)c1	-25.4	0.8	-5.9	16.2	20.9	0.8
COc1ccc(C(C)=O)cc1COC(=O)CNC(=O)c1cc(C)cc(C)c1	13.9	·	-1.1	·	·	·
COc1ccc(S(=O)(=O)N(CCc2ccccc2)CC(=O)NCCCO)cc1	27.9	1.2	2.7	-17.2	51.1*	0.5
COc1cccc(C(c2nnnn2Cc2ccccc2)N2CCN(C(=O)c3ccco3)CC2)c1OC (centres undefined)	-22.4	0.6	1.4	42.7	36.8	0.6
CCOC(=O)c1c(C)[nH]c(C(=O)CSc2nnc(-c3ccncc3)n2CC)c1C	-0.6	0.2	2.3	83.8*	93.9*	0.1
OCCNCc1cc(Br)ccc1OCc1ccc(Cl)cc1	·	1	·	-3.2	52.9*	0.5
O=C(CN1CCN(C(=O)c2ccccc2F)CC1)Nc1ccc(Br)cc1	-25.2	2.7*	9.3	-169.5	27.3	0.7
